Biological target: ZNF721 full-length (Homo sapiens, UniProt Q8TF20-2 1-923)
Experiment: HT-SELEX; 20 mM HEPES pH 7, 140 mM KCl, 5 mM NaCl, 1 mM K2HPO4, 2 mM MgSO4, 100 uM EGTA, ZnSO4, 0.1% Tween20; room temperature, 1 h; high values mean tight binding
Conditions: protein: ivt; tags: eGFP (N-terminal); dsDNA, one strand shown
Summary of the method: (§1)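 Bead-immobilised tagged transcription factor (full-length or DNA-binding-domain fragment), made in HEK293 lysate or cell-free extract, was incubated with a randomized 40-base DNA library. Binding was for 1 h at room temperature in HEPES/KCl low-stringency buffer with Tween20. After washing and heat elution, bound DNA was PCR-amplified over successive cycles and Illumina-sequenced (~3 million 60 bp reads per sample). Binding signal is a relative k-mer count in selected reads; higher means tighter binding.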

ZNF721 full-length, sequence (Q8TF20 other isoform, or with tags, fused parts or gaps): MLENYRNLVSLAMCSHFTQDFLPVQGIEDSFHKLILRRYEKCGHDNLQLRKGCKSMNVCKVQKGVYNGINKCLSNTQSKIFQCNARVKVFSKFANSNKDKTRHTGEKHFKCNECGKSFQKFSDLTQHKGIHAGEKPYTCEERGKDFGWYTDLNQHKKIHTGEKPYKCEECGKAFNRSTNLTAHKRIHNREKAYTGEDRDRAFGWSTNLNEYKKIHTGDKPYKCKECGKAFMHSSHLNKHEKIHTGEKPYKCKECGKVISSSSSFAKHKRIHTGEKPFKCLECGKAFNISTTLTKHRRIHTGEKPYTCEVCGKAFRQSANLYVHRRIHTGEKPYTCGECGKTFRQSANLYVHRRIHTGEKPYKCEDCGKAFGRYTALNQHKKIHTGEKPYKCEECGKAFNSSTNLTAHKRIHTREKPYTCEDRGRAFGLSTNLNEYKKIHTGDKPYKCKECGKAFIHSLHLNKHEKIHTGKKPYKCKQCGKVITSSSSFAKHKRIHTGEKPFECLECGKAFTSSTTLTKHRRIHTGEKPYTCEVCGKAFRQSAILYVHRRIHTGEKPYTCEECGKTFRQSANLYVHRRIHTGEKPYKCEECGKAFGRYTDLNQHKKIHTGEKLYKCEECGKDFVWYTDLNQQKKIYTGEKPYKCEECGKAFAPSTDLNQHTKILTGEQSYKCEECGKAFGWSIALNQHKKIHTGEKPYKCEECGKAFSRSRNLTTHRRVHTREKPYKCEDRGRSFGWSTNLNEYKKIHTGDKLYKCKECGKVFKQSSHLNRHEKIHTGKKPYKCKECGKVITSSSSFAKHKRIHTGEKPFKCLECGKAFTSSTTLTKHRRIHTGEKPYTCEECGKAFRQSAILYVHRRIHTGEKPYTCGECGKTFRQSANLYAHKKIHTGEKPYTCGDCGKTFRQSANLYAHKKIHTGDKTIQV

Sequence	binding signal [relative 10-mer count]
ATGGGGTGGG	0.125
ACCCCCACCA	0.145
CCCAACCCCC	0.208
AGCCCCACCC	0.106
CAGCATACCC	0.596
CCTCCCCCCC	0.236
ACCCACCACC	0.214
CACCCCACCG	0.124
CCCCACCACC	0.447
AAAAAAGCTG	0.303
CCCAAAAAAA	0.149
CGCCCCGCCC	0.139
CACCCGCCCA	0.103
AAAAGCATAC	0.149
ACCACCCCGC	0.104
GAAAAGCAGC	0.106
CCCCCACCAC	0.312
AAAAAAAAGG	0.175
CCCACACCCC	0.278
ACCCCACCGC	0.106

Sequence	binding signal [relative 10-mer count]
CCACGCCCAC	0.102
CCACACCACC	0.135
CCCCCCGACC	0.147
AAAAAAGGCA	0.18
CTCCCCCCAC	0.148
AAAAAAAAGA	0.116
AAAGCAGCAC	0.125
CCCCACGCCC	0.235
AAAAAGAGCA	0.108
CTCCCTCCCC	0.143
CCCCCACCCG	0.174
CACCCCACAC	0.138
CACCACCGCC	0.103
CGGAAAAAAG	0.109
CACCACCCGC	0.111
AGGATACCCT	0.106
CAGAAAAAAG	0.147
CCCCCGCCTC	0.119
CACCCCCCCA	0.16
ATCCCCACCC	0.114

Biological target: ZNF721 DBD1 (Homo sapiens, UniProt Q8TF20-2 29-461)
Experiment: as above
Conditions: protein: ivt; tags: eGFP (N-terminal); dsDNA, one strand shown
Summary of the method: as §1

ZNF721 DBD1, sequence (Q8TF20 17-449): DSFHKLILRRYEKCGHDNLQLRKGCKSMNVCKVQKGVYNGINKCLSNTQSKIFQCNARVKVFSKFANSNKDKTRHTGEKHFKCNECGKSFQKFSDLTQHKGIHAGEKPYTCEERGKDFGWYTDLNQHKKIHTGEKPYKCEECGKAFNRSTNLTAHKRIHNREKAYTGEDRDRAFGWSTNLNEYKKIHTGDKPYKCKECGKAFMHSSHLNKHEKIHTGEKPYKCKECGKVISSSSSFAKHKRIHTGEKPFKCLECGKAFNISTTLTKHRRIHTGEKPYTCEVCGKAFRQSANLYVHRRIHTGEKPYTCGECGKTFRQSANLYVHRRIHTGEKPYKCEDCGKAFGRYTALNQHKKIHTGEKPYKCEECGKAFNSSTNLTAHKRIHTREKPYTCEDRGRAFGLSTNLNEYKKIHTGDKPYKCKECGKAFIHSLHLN

Sequence	binding signal [relative 10-mer count]
ATGGGGTGGG	0.00477
ACCCCCACCA	0.00573
CCCAACCCCC	0.00789
AGCCCCACCC	0.00312
CAGCATACCC	0.00271
CCTCCCCCCC	0.0115
ACCCACCACC	0.0104
CACCCCACCG	0.00459
CCCCACCACC	0.0213
AAAAAAGCTG	0.137
CCCAAAAAAA	0.0067
CGCCCCGCCC	0.00555
CACCCGCCCA	0.00358
AAAAGCATAC	0.0247
ACCACCCCGC	0.00358
GAAAAGCAGC	0.00147
CCCCCACCAC	0.0133
AAAAAAAAGG	0.00477
CCCACACCCC	0.00977
ACCCCACCGC	0.00408

Sequence	binding signal [relative 10-mer count]
CCACGCCCAC	0.00514
CCACACCACC	0.0055
CCCCCCGACC	0.00482
AAAAAAGGCA	0.00284
CTCCCCCCAC	0.00794
AAAAAAAAGA	0.00757
AAAGCAGCAC	0.00583
CCCCACGCCC	0.00853
AAAAAGAGCA	0.0078
CTCCCTCCCC	0.00927
CCCCCACCCG	0.00587
CACCCCACAC	0.0055
CACCACCGCC	0.00454
CGGAAAAAAG	0.023
CACCACCCGC	0.00454
AGGATACCCT	0.00527
CAGAAAAAAG	0.0308
CCCCCGCCTC	0.00509
CACCCCCCCA	0.00716
ATCCCCACCC	0.00459

Biological target: ZNF721 DBD2 (Homo sapiens, UniProt Q8TF20-2 395-923)
Experiment: as above
Conditions: protein: ivt; tags: eGFP (N-terminal); dsDNA, one strand shown
Summary of the method: as §1

ZNF721 DBD2, sequence (Q8TF20 383-911): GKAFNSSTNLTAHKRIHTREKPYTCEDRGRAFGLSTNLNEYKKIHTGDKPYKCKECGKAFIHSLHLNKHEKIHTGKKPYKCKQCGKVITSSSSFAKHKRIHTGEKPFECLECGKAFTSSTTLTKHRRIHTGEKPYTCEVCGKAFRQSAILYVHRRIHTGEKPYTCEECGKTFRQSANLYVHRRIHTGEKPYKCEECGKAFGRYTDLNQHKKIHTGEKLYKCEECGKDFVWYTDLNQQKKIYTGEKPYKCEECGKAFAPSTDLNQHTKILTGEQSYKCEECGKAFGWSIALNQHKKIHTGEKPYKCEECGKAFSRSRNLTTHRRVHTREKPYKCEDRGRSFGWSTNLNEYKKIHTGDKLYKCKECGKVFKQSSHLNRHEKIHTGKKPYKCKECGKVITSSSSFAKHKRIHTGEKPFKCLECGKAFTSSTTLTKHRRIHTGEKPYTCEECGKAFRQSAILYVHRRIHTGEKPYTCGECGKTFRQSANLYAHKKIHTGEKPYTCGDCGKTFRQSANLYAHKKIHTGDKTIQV

Sequence	binding signal [relative 10-mer count]
ATGGGGTGGG	0.00551
ACCCCCACCA	0.00503
CCCAACCCCC	0.00168
AGCCCCACCC	0.00959
CAGCATACCC	0.909
CCTCCCCCCC	0.00707
ACCCACCACC	0.00791
CACCCCACCG	0.00372
CCCCACCACC	0.00767
AAAAAAGCTG	0.00707
CCCAAAAAAA	0.0681
CGCCCCGCCC	0.00132
CACCCGCCCA	0.0024
AAAAGCATAC	0.039
ACCACCCCGC	0.00252
GAAAAGCAGC	0.125
CCCCCACCAC	0.00707
AAAAAAAAGG	0.12
CCCACACCCC	0.00407
ACCCCACCGC	0.00336

Sequence	binding signal [relative 10-mer count]
CCACGCCCAC	0.00431
CCACACCACC	0.00623
CCCCCCGACC	0.00288
AAAAAAGGCA	0.13
CTCCCCCCAC	0.00419
AAAAAAAAGA	0.0612
AAAGCAGCAC	0.126
CCCCACGCCC	0.00395
AAAAAGAGCA	0.0193
CTCCCTCCCC	0.00312
CCCCCACCCG	0.00384
CACCCCACAC	0.00875
CACCACCGCC	0.00324
CGGAAAAAAG	0.0288
CACCACCCGC	0.00527
AGGATACCCT	0.171
CAGAAAAAAG	0.0475
CCCCCGCCTC	0.0036
CACCCCCCCA	0.00443
ATCCCCACCC	0.00515
